Compound activity as filed in PubChem.
HCV inhibitor: blocks hepatitis C virus. Huh7.5.1 HCVcc-Cre infection, luciferase reporter, 44 h. Potency, µM (doses to about 41.8 µM), for the others: top-dose activity change, negative = inhibition, hits mostly inhibitors. 340,000 tested, 3.4% active. AID 651820; active = well fitted inhibition curve with a large enough effect; inconclusive = small, poorly fitted or top-dose-only effect, or another doubt; inactive = no such curve, though single readings can be large or run the other way; note: potency is the fitted concentration of half-maximal effect
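After 44 h co-culture of compound, cells and HCVcc-Cre (~0.5 moi), substrate is added for 15 min at room temperature and luciferase measured over 15 sec. Cells were seeded at 1,000/well and pre-cultured 4 h.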
Marburg entry inh: blocks Marburg virus binding to or entry into cells; Marburg virus pseudotyped entry inhibition, cell reporter; Potency, µM (doses to about 37.8 µM), for inactives: at the highest dose activity change, negative = inhibition, most hits filed as inhibitors; 300,000 tested, 1.8% active; AID 540276; calls by dose curve; tested in HEK293 cells; note: potency is the fitted concentration of half-maximal effect
FMDV inh: antivirals against foot and mouth disease virus | Potency, µM (top dose mostly 57.9 µM), without a hit: at the top dose activity change, negative = inhibition, most hits filed as inhibitors | AID 1159524 | FMDV antiviral cell-based qHTS | 410,000 tested, 1.2% active; calls by dose curve; tested in HEK293T cells; note: read-out not given here; potency is the fitted concentration of half-maximal effect; nearly all actives have a fitted effect of over 45% in size
Lassa entry inh: inhibitors of Lassa virus binding or cell entry. 300,000 tested, 1.2% active. Potency, µM (top dose mostly 37.9 µM), for the others: top-dose activity change, negative = inhibition, actives largely listed as inhibitors. Lassa virus pseudotype entry inhibition, cell reporter; calls by dose curve; tested in HEK293 cells; note: potency is the fitted concentration of half-maximal effect; nearly all actives have a fitted effect of over 50% in size
HCMV antiviral: human cytomegalovirus inhibition | HFF cells, HCMV-luciferase reporter, 72 h; stronger effect = lower value | activity change, negative = inhibition, % at 57.5 µM | 410,000 tested, 4.5% active; in the data active = activity change below about -60%; inconclusive = no clear call, values can overlap the other calls; inactive = above about -39%
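Two compound doses tested in HFFs infected with HCMV-luciferase, MOI 1 PFU/cell, 72 h at 37C. Lysate luminescence read with OneGlo; data normalized against buffer-only and 10uM Salinomycin inhibitor controls.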
Starred values were filed as active, the others as inactive; ? = inconclusive; . = no result given; [ ] = another dose, or the depositor's remark. This is a sample that favours compounds with a hit; in the whole collection about 7.9% have one here. % is set by controls: 0 for no effect and ±100 for the full control effect.

SMILES	HCV inhibitor	Marburg entry inh	FMDV inh	Lassa entry inh	HCMV antiviral
COc1ccc(-c2coc3c(C(=O)NCc4cccc(Cl)c4)cccc23)c(C)c1	.	.	0%	.	-62*
O=C(CCN=C1NS(=O)(=O)c2ccccc21)OCc1nnc(-c2ccccc2)o1	8%	6%	8%	-2%	-8
CC1CCN(Cc2c(C(=O)N/N=C/c3cc(Cl)ccc3O)nnn2-c2nonc2N)CC1	10µM*	3.5µM*	-15%	?	-100*
CCCn1c2c(c(=N)c3c1CCC3)CCCC2	12%	?	?	?	-97*
Cc1ccc(C)c(N2CCN(C(=O)c3cccn4c(=O)c5ccccc5nc34)CC2)c1	.	.	?	-10%[46.1 µM]	22
Clc1ccc(C(c2ccc(Cl)cc2)C(Cl)(Cl)Cl)cc1	.	.	3.5µM*	.	.
COc1cc(-c2csc(N3CCOCC3)n2)cc(OC)c1OC	-9%	-3%	-12%	-9%	137
CCOC(=O)CNC(=S)N(Cc1ccc(C)cc1)Cc1ccc(C)o1	12%	?	-8%	?	-82*
C/C(=C\COc1ccc2ccc(=O)oc2c1)CC[C@@H](O)C(C)(C)O	-7%	.	18%	.	57
O=C(COc1ccccc1-c1ccccc1)N/N=C/c1cccc2ccccc12	1.8µM*	?	?	?	-82*
CCC(C)OC(=O)/C(C#N)=C/c1ccc(-c2ccc(Br)cc2)o1 (stereo not given)	.	.	21%	2%[46.1 µM]	6
O=C(Nc1cccc(F)c1)c1ccc2oc(=O)n(Cc3ccccc3)c2c1	.	.	?	-12%[46.1 µM]	-68*
O=C(N[C@H]1CC[C@@]23CCCN2C(=O)CCC[C@H]3[C@H]1Cc1ccccc1)C1CCOC1 (stereo not given in full)	.	.	.	.	-10
Cn1cc([N+](=O)[O-])c(C(=O)Nc2ccc3nc(-c4ccccc4)[nH]c3c2)n1	?	?	17%	5%	-83*
C[C@@H]1CC[C@H]2C(=O)N(Cc3ccc(Cl)cc3)C[C@@H](O)CN2[C@@H]1c1ccc(Br)cc1	.	-15%[14.2 µM]	.	.	.
O=[N+]([O-])c1cccn2cc(-c3ccc(Br)cc3)nc12	?	?	51%	18%	-62*
C=CCN1C(=O)c2ccc(C(=O)N3CCN(S(=O)(=O)c4cccc(Cl)c4)CC3)cc2C1=O	-5%	-9%	-17%	18%	-76*
COc1cccc(/C=N/Nc2nc(Nc3ccccc3)nc(-n3nc(C)cc3C)n2)c1O	8.9µM*	?	-23%	16µM*	59
Cc1nnsc1S(=O)c1ccc(Cl)c(Cl)c1 (stereo not given)	-25%	.	?	.	?
O=C(Cn1cc(Cl)c([N+](=O)[O-])n1)NCCC1=CCCCC1	-3%	18%[46.1 µM]	0%	-11%[46.1 µM]	?
CCCCN(Cc1ccccc1)c1ncnc2nc[nH]c12	-15%	?	-9%	3%	.
CCOc1ccc(/C=C(\C#N)C(=O)Nc2sc3c(c2C(=O)OC)C(C(=O)OC)CC3)cc1OC (stereo not given)	.	.	-15%	1%[46.1 µM]	9
O=C(Nc1cccn(Cc2c(Cl)cccc2Cl)c1=O)c1ccc(Cl)cc1Cl	11µM*	-28%	?	-26%	-97*
N#Cc1cc([N+](=O)[O-])cnc1N(CCO)CCO	7%	15%	-13%	16%	27
Cc1ccc(-c2noc(-c3ccc(NC4CCCC4)c([N+](=O)[O-])c3)n2)cc1	.	4%[46.1 µM]	9%	23%[46.1 µM]	5
CCC(=O)Nc1cccc(C(=O)c2ccccc2)c1	-2%	18%	.	-14%	-18
CCN(c1ccccc1)S(=O)(=O)c1ccc(OC)c(NC(=O)Cc2ccc(OC)c(OC)c2)c1	6.3µM*	.	?	.	-26
CN(CC(=O)Nc1ccc(N2CCOCC2)cc1)C(=O)c1cc2c(s1)CCCC2	3%	.	-21%	.	-16
Cc1oc(-c2cccc(Cl)c2)nc1CS(=O)(=O)CC(=O)NCc1ccco1	-14%	.	-9%	.	-39
C=Cc1ccc(Cn2c(C)c(C(=O)NCc3ccc(Cl)c(Cl)c3)sc2=O)cc1	.	.	-25%	.	?
